Out of some 220,000 compounds screened, about 530 (0.24%) were called active. Rule as the data show it: active = inhibition above about 13%; inconclusive = no clear call, values can overlap the other calls; inactive = below that. For the sample, actives were picked, then their nearest neighbours and some compounds at random. Results with a measured potency or affinity are listed apart.

As a reminder, the inhibition is the relative decrease from the control value, in per cent.

Bifunctional protein GlmU (Mycobacterium tuberculosis (strain ATCC 25618 / H37Rv)), sequence (P9WMN3 whole entry, looked up): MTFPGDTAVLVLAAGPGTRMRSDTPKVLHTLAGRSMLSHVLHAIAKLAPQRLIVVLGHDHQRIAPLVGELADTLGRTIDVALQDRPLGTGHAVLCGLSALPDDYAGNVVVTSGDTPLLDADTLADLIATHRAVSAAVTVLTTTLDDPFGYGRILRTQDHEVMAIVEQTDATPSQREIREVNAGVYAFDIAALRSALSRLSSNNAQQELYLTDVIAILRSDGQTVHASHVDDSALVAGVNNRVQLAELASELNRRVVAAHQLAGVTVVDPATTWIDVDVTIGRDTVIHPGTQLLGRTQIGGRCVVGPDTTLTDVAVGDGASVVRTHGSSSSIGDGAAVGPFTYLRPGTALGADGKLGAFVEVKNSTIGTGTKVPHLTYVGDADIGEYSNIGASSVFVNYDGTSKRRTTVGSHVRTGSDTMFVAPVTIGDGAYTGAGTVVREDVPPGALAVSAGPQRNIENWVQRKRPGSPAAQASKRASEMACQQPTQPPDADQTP

This test concerns the target Bifunctional protein GlmU (Mycobacterium tuberculosis (strain ATCC 25618 / H37Rv)) (UniProt P9WMN3). Description: inhibition of mycobacterial GlmU enzyme – biochemical, glucosamine-1-phosphate acetyltransferase (AID 1376).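 Also: 0% = complete reaction with vehicle and 100% = reaction without substrate.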 Conditions: M. tuberculosis GlmU acetyltransferase enzyme assay; active compounds read high;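 tested at 30 µM in the primary screen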.
On to `Cc1ccc(/C=N/NC(=O)C[n+]2ccccc2)o1`, for which the inhibition was 5.08% (inactive).
`CC1=NN(c2ccccc2)C(=O)/C1=C/c1c(O)n(-c2ccc(F)cc2)[nH]c1=O`: the inhibition is 7.97% (inactive).
Turning to `Nc1ncnc2c1ncn2[C@@H]1O[C@H](CO)[C@@H](O)[C@H]1O`, the inhibition was -4.56% (inactive).
Take `N=C1/C(=C\c2ccc(SCc3ccco3)o2)C(=O)N=C2SC=NN12`: the inhibition is 8.44% (inactive).
In the case of `Cc1cc(C)c(NC2=NS(=O)(=O)c3ccccc32)c(C)c1`, the inhibition is 0.24% (inactive).
With `CCCCOc1ccc(Cc2n[nH]c(=S)n2N)cc1`, the inhibition was 12.8% (active).
As to `CC(=O)Nc1ccc(S(=O)(=O)Nc2nc3ccc(C)cc3s2)cc1`, the inhibition was 13.2% (active).
Regarding `Cn1cc(/C=N/NC(=O)c2ccc(C#N)cc2F)c2ccccc21`, the inhibition is 1.51% (inactive).
For the compound `CCC(=O)NCc1c(Cl)cccc1-n1cccc1`, the inhibition was -2.25% (inactive).
For `CCOC(=O)C1=C(N)OC2=C(C(=O)CCC2)C12C(=O)N1c3c(ccc(C)c32)C(C)=CC1(C)C` (stereo not drawn), the inhibition was 14.7% (active).
Consider `CCN1C(=O)CC(N2CCOCC2)C1=O` (stereo not drawn), for which the inhibition was -3.77% (inactive).
The value for `O=C1C=C(N2CCOCC2)C2(CCCCC2)O1` was -4.46% (inactive); that for `Cc1cccc(-n2c(=O)[nH]c3c(C(N)=O)nc(C(C)C)nc32)c1` was 0.14% (inactive).
As to `O=C1/C(=C/c2ccco2)SC(=S)N1C1CCS(=O)(=O)C1` (stereo not drawn), the inhibition was 5.66% (inactive).
Take `O=c1cc(O)c2ccc(O)cc2o1`: the inhibition is 4.26% (inactive).
With `COc1ccc(-c2c3c(=O)n(C)c(=O)n(C)c3cn2-c2ccccc2)cc1`, the inhibition was -0.39% (inactive).
In the case of `COC(=O)C1C(=O)c2c(C)noc2CC1(C)C` (stereo not drawn), the inhibition is 7.63% (inactive).
As for `CCc1ccccc1Nc1nc(N)nc(COC(=O)c2cccn2C)n1`, the inhibition was 13.1% (active).
Take `CN1CCN(C(=S)NC(=O)c2ccc(C(C)(C)C)cc2)CC1`: the inhibition was 0.68% (inactive).
With `Cc1nc(NC(N)=S)sc1C(=O)Nc1ccccc1`, the inhibition is 14.8% (active).
Consider `COc1ccc(O)c(/C=N/NC(=S)Nc2cccc(S(=O)(=O)N(C)C)c2)c1`, for which the inhibition was -8.22% (inactive).
With `CCOc1ccc(N=Nc2c(=O)[nH]n3c(=O)c4c([nH]c23)CCCC4)cc1`, the inhibition is 4.96% (inactive).
Take `Cc1ccc(-c2nc(C)sc2CC(=O)NCc2ccco2)cc1`: the inhibition was 14.4% (active).
For the compound `Cc1ccc(/C=N/Nc2ccc(C(=O)O)cc2)o1`, the inhibition was 0.55% (inactive).
Take `CNS(=O)(=O)c1c(C)cc(C)c(N(C)S(=O)(=O)c2ccccc2)c1C`: the inhibition is 4.09% (inactive).
Take `COc1cc(/C=C2\SC(c3ccc(C)cc3)=NC2=O)ccc1O`: the inhibition is 7.11% (inactive).
Turning to `CC(C)(C)c1ccc(Oc2ccc(NC(=O)c3cccs3)cn2)cc1`, the inhibition is -0.97% (inactive).
For `Oc1ccc(/C=N/NC(=S)Nc2cccnc2)c(O)c1`, the inhibition is 3.56% (inactive).
The value for `N#C/C(=C/c1cccn1-c1cccc(C(=O)O)c1)c1ccc(F)cc1` was 2.91% (inactive); that for `Cc1ccc(S(=O)(=O)N2CC(O)CC2C(=O)OCc2nc3sc(C)c(C)c3c(=O)[nH]2)cc1` (stereo not drawn) was 1.13% (inactive); that for `NNC(=O)c1cncn1-c1ccc(F)cc1` was -2.24% (inactive).
As for `Cc1ccc(/C=C2\SC(=S)N(CC3CCCO3)C2=O)o1` (stereo not drawn), the inhibition was 9.7% (inactive).
Regarding `CC(=O)Nc1ccc(S(=O)(=O)Nc2ccc(=O)n(Cc3ccc(Cl)c(Cl)c3)c2)cc1`, the inhibition was -3.3% (inactive).
Under `CCOC(=O)C1Nc2c(F)cc(C)cc2C2C=CCC12` (stereo not drawn) stands 3.49% (inactive); under `O=C(CN1CCN(Cc2ccccc2Cl)CC1)N/N=C/c1ccco1`, 2.34% (inactive); under `Cn1c(Cc2ccc3c(c2)OCO3)nnc1SCC(=O)N1CCc2ccccc2C1`, 1.71% (inactive).
Turning to `CCSC1=NCCN1C(=O)c1c(-c2ccccc2Cl)noc1C`, the inhibition was 4.4% (inactive).
Regarding `O=c1c2ccccc2oc2ncccc12`, the inhibition was 3.79% (inactive).
As for `N=C1S/C(=C\c2ccco2)C(=O)N1c1ccc2c(c1)OCO2`, the inhibition was 5.07% (inactive).
As for `CCOc1ccc(NC(=S)N2CCc3cc(OC)c(OC)cc3C2COc2ccc3c(C)cc(=O)oc3c2)cc1` (stereo not drawn), the inhibition was 1.27% (inactive).
Turning to `COc1ccc(N2CCN(C(CNC(=O)C(=O)NCCCn3ccnc3)c3cccnc3)CC2)cc1` (stereo not drawn), the inhibition is 4.95% (inactive).
Consider `CC1(C)OC(=O)C(=Cc2ccc(-c3ccc(S(N)(=O)=O)cc3)o2)C(=O)O1`, for which the inhibition was -2.03% (inactive).
In the case of `Cc1ccc2c(c1)cc(CN(Cc1cccs1)C(=O)c1ccco1)c1nnnn12`, the inhibition was -1.3% (inactive).
For `O=C(NC1CC1)C1Nc2ccc(OC(F)(F)F)cc2C2C=CCC12` (stereo not drawn), the inhibition is -0.17% (inactive).
Under `Cc1ccc(CNC(=O)c2ccc3c(=O)[nH]c4c(C(=O)NCC5CCCO5)sc(=S)n4c3c2)cc1` (stereo not drawn) stands 13.2% (active); under `CC1=CC(C)C(C(=O)O)C(C(=O)O)C1` (stereo not drawn), 4.72% (inactive); under `CCOc1ccccc1CN1CCC(CO)(CCOc2ccccc2)CC1`, -6.84% (inactive).
As to `C=C(Cl)COc1ccc2c(C)cc(=O)oc2c1`, the inhibition is -5.17% (inactive).
Turning to `Cc1nc(-c2ccccc2Cl)sc1C(=O)/C=C/N(C)C`, the inhibition is -0.01% (inactive).
Turning to `CC1CCN(c2ncnc3ccccc23)CC1`, the inhibition was 2.04% (inactive).
Consider `COC(=O)Cc1c(O)ccn(Cc2ccc3c(c2)OCO3)c1=O`, for which the inhibition was -0.24% (inactive).
For the compound `CCOC(=O)c1cnc(-n2nc(C)cc2C)nc1Oc1ccc(C(=O)OC)cc1`, the inhibition is -2.28% (inactive).
Consider `Cc1ccccc1C(=O)NNC(=O)CSc1nnc(-c2ccncc2)n1-c1ccccc1`, for which the inhibition is -3.22% (inactive).
Turning to `CNS(=O)(=O)c1cccc(C(=O)OCC(=O)Nc2ccc(N3CCCCC3)cc2)c1`, the inhibition was -3.94% (inactive).
Take `Cc1ccc(N2C(=O)c3ccccc3C2C(=O)c2ccc(O)cc2O)cc1` (stereo not drawn): the inhibition is 13.2% (active).
As to `Cc1coc(NC(=O)CSc2nc(-c3ccncc3)cc(C(F)(F)F)c2C#N)n1`, the inhibition is -2.15% (inactive).
Turning to `O=C(O)c1ccccc1C(=O)Nc1cccc([N+](=O)[O-])c1`, the inhibition is 17.2% (active).
As to `CC(=O)c1ccc(N2CCN(C(=O)Nc3cccc(F)c3)CC2)cc1`, the inhibition is -1.45% (inactive).
Regarding `Oc1cccc(/C=N/N(Cc2ccccc2)c2ccccc2)c1`, the inhibition was -0.56% (inactive).
The value for `CCN1CCN(c2cc(C)c3cc(NC(=O)c4cnccn4)ccc3n2)CC1` was -5.83% (inactive).
As for `O=C(OCC1O[C@@H](OC(=O)c2cc(O)c(O)c(O)c2)[C@@H](OC(=O)c2cc(O)c(O)c(O)c2)[C@@H](OC(=O)c2cc(O)c(O)c(O)c2)[C@@H]1OC(=O)c1cc(O)c(O)c(O)c1)c1cc(O)c(O)c(O)c1` (stereo partly drawn), the inhibition is 7.78% (inactive).
For the compound `COc1cccc(C2=NOC(C(=O)Nc3cc(OC)c(OC)c(OC)c3)C2)c1` (stereo not drawn), the inhibition was -0.12% (inactive).
The value for `O=C(N/N=C1/CCS(=O)(=O)c2ccc(F)cc21)c1ccccn1` was -0.55% (inactive); that for `O=C(CCn1c(=O)[nH]c2ccccc2c1=O)N1CC=C(c2ccccc2)CC1` was 1.07% (inactive); that for `O=C(NCC(=O)N(c1ccccc1)C(C(=O)NC1CCCCC1)c1cccnc1)c1cccs1` (stereo not drawn) was -3.93% (inactive).
For `O=C(O)C1CC1c1ccc(Br)cc1` (stereo not drawn), the inhibition was 2.18% (inactive).
Under `O=C(CCSc1ccccc1)Nc1nnc(-c2ccccc2)o1` stands -1.24% (inactive); under `N#C/C(=C\c1ccc(Sc2ccccc2)o1)c1nc2ccccc2[nH]1`, -4.05% (inactive).
As for `O=c1/c(=C/c2ccccn2)sc2nc3ccccc3n12`, the inhibition was 3.31% (inactive).
Consider `CNC(=O)c1nnsc1S(=O)(=O)c1ccc(Cl)cc1`, for which the inhibition is 11.5% (inactive).
Under `N#Cc1cc(C(=O)c2cc(Cl)ccc2O)cn(CC2CCCO2)c1=O` (stereo not drawn) stands 1% (inactive); under `CCC(=O)Nc1sc(C(=O)Nc2ccccc2OC)c(C)c1C(=O)OC`, 7.34% (inactive); under `Cc1ccc(S(=O)(=O)NC2OC(=O)C(Cl)=C2Cl)cc1` (stereo not drawn), 13.1% (active).
The value for `O=C(Nc1cccc([N+](=O)[O-])c1)c1ccccc1` was -2.61% (inactive); that for `O=C(Nc1cccnc1)c1cc2c(ccc3ccccc32)o1` was 7.23% (inactive).
For `O=C(OC1Cn2c(=O)ccc(=O)n2C1)c1ccc([N+](=O)[O-])cc1`, the inhibition is 1.59% (inactive).
As for `CCOC(=O)c1nc2ccccc2nc1C`, the inhibition was 3.05% (inactive).
Consider `COc1ccc(/C=N/NC(=O)c2ccc(Cl)c(S(N)(=O)=O)c2)cc1OCC(N)=O`, for which the inhibition is 2.57% (inactive).
Take `Cc1cc(OCCCC(=O)NC2=NCCS2)ccc1Cl`: the inhibition is -5.02% (inactive).
In the case of `N#Cc1c(Nc2ccc(Cl)cc2)s[nH]c1=O`, the inhibition was 4.63% (inactive).
As to `Cc1cc(C)c2c(=O)n(CC(=O)Nc3ccc(Br)c(C)c3)sc2n1`, the inhibition is -1.95% (inactive).
In the case of `CN(Cc1c(O)ccc2c1oc(=O)c1ccccc12)C1CCCCC1`, the inhibition was 14% (active).
Under `O=C(c1cc2cc(Cl)cc(Cl)c2oc1=O)N1CCOCC1` stands -1.07% (inactive).
With `Cc1cc(Cl)c(OCCN2C(=O)NC(C)(C)C2=O)c(Br)c1`, the inhibition is -1.37% (inactive).
The value for `O=c1cc2c(=O)oc3cc(O)c(O)oc3c2c(O)c1O` was 16.8% (active); that for `c1ccc(CCn2nnnc2C(c2cccnc2)N2CCN(c3ccccc3)CC2)cc1` (stereo not drawn) was -3.96% (inactive).
`CSc1nccc(Oc2cncc(Cl)c2)n1`: the inhibition was 2.56% (inactive).
As for `Oc1c(C(c2ccccc2Cl)N2CCCC2)ccc2cccnc12` (stereo not drawn), the inhibition is -1.53% (inactive).
Turning to `COc1ccc2c(c1)c(C(=O)CN1CCC3(CC1)OCCO3)c(C)n2C`, the inhibition was 13% (active).
On to `O=S1(=O)CCC(N=Cc2cc(Br)ccc2O)C1` (stereo not drawn), for which the inhibition is -0.36% (inactive).
`COc1nc(N(CC(N)=O)S(=O)(=O)c2ccccc2)nc(C)c1Cl`: the inhibition is 4.56% (inactive).
Regarding `Cc1ccc(Sc2cc(NCCCO)c([N+](=O)[O-])c3nonc23)cc1`, the inhibition was -0.69% (inactive).
Under `S=C=Nc1ccccn1` stands -0.05% (inactive); under `CN(C)C(=O)CSc1ncnc2scc(-c3ccccc3)c12`, 2.78% (inactive).
In the case of `O=C(O)c1cc(O)c2c(c1)C(=O)c1cccc(O)c1C2=O`, the inhibition was 0.69% (inactive).
On to `CCOC(=O)/C(C#N)=C/Nc1cc(C(=O)OCC)cc2c(OC)c(OC)ccc12`, for which the inhibition is 26.4% (active).
In the case of `CCOc1ccccc1N1CSC2=C(C#N)C(c3c(OC)ccc4ccccc34)CC(=O)N2C1` (stereo not drawn), the inhibition was 3.43% (inactive).
The value for `O=C(O)c1cccc(-n2cccc2/C=C2\SC(=O)N(Cc3ccccc3F)C2=O)c1` was 14.4% (active).
